Assay results reported in PubChem BioAssay AID1159580 (chemical genetic matrix, 2015).
Among all 5,500 compounds or so, about 2,000 (36%) were called active. Roughly 18% stayed inconclusive and do not appear here. No stated cut-off is given here; in the data, active means normalized growth mostly below about 0.91 (no sharp cut-off); inconclusive means no clear call, values can overlap the other calls; inactive means mostly above about 0.92. The list shows a part of the results.

Assay: chemical genetic growth profiling, strain panel (AID 1159580);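 further: tested at 20 µM; growth read once vehicle control cultures reached saturation at 30 °C; 1 = growth at the plate median or of vehicle wells; lower values mean less growth of the strain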
Details: growth OD
[1] = S. cerevisiae deletion strains, locus YAL013W, strain DEP1, active compounds read low
[2] = S. cerevisiae deletion strains, locus YBR229C, strain ROT2, active compounds read low
[3] = S. cerevisiae deletion strains, locus YDL101C, strain DUN1, active compounds read low
[4] = S. cerevisiae deletion strains, locus YDR150W, strain NUM1, active compounds read low
[5] = S. cerevisiae deletion strains, locus YEL061C, strain CIN8, active compounds read low
[6] = S. cerevisiae deletion strains, locus YGR078C, strain PAC10, active compounds read low
[7] = S. cerevisiae deletion strains, locus YHR030C, strain SLT2, active compounds read low
[8] = S. cerevisiae deletion strains, locus YJR043C, strain POL32, active compounds read low
[9] = S. cerevisiae deletion strains, locus YJR075W, strain HOC1, active compounds read low
[10] = S. cerevisiae deletion strains, locus YKL190W, strain CNB1, active compounds read low
[11] = S. cerevisiae deletion strains, locus YLR039C, strain RIC1, active compounds read low
[12] = S. cerevisiae deletion strains, locus YLR262C, strain YPT6, active compounds read low
[13] = S. cerevisiae deletion strains, locus YMR263W, strain SAP30, active compounds read low
[14] = S. cerevisiae deletion strains, locus YMR307W, strain GAS1, active compounds read low
[15] = S. cerevisiae deletion strains, locus YNL153C, strain GIM3, active compounds read low
[16] = S. cerevisiae deletion strains, locus YNL322C, strain KRE1, active compounds read low
[17] = S. cerevisiae deletion strains, locus YOL006C, strain TOP1, active compounds read low
[18] = S. cerevisiae deletion strains, locus YPL055C, strain LGE1, active compounds read low
[19] = S. cerevisiae deletion strains, locus YPL241C, strain CIN2, active compounds read low

Measured: normalized growth

O=C(O)c1nccnc1C(=O)O
inactive: [1] 0.993 | [2] 0.991 | [3] 0.988 | [4] 0.924 | [5] 0.994 | [6] 1 | [7] 1.02 | S. cerevisiae deletion strains, locus YHR087W, strain rtc3, active compounds read low 1.02 | [8] 0.972 | [9] 0.988 | [10] 1.01 | [11] 1.01 | S. cerevisiae deletion strains, locus YLR058C, strain SHM2 (second series), active compounds read low 1.01 | S. cerevisiae deletion strains, locus YLR085C, strain ARP6, active compounds read low 1.01 | [12] 1.03 | S. cerevisiae deletion strains, locus YML094W, strain GIM5, active compounds read low 1.01 | S. cerevisiae deletion strains, locus YMR219W, strain ESC1, active compounds read low 1.01 | [13] 0.991 | [14] 0.992 | [15] 1 | S. cerevisiae deletion strains, locus YNL298W, strain CLA4 (second series), active compounds read low 1.01 | [16] 1.01 | S. cerevisiae deletion strains, locus YNR030W, strain Alg12, active compounds read low 1.05 | [17] 1.06 | [18] 0.951 | [19] 1.01 | S. cerevisiae deletion strains, locus YPR135W, strain CTF4, active compounds read low 1.05

COP(=O)(OC)OC(Br)C(Cl)(Cl)Br (stereo not drawn)
inactive: [1] 0.966 | S. cerevisiae deletion strains, locus YBR021W, strain FUR4, active compounds read low 1.04 | [2] 0.947 | S. cerevisiae deletion strains, locus YCL029C, strain bik1, active compounds read low 0.997 | S. cerevisiae deletion strains, locus YDL035C, strain GPR1, active compounds read low 0.984 | S. cerevisiae deletion strains, locus YDL074C, strain BRE1, active compounds read low 0.961 | [3] 0.988 | S. cerevisiae deletion strains, locus YDL134C, strain PPH21, active compounds read low 0.994 | S. cerevisiae deletion strains, locus YDL185W, strain tfp1, active compounds read low 0.989 | S. cerevisiae deletion strains, locus YDL192W, strain arf1, active compounds read low 1 | S. cerevisiae deletion strains, locus YDR101C, strain arx1, active compounds read low 0.999 | [4] 0.984 | S. cerevisiae deletion strains, locus YDR162C, strain NBP2, active compounds read low 0.988 | S. cerevisiae deletion strains, locus YDR318W, strain mcm21, active compounds read low 1 | S. cerevisiae deletion strains, locus YDR388W, active compounds read low 1.01 | S. cerevisiae deletion strains, locus YDR502C, strain sam2, active compounds read low 1 | [5] 0.993 | S. cerevisiae deletion strains, locus YER110C, active compounds read low 0.993 | S. cerevisiae deletion strains, locus YER155C, strain BEM2, active compounds read low 1 | S. cerevisiae deletion strains, locus YER167W, strain BCK2, active compounds read low 0.981 | S. cerevisiae deletion strains, locus YGL078C, strain dbp3, active compounds read low 1.01 | S. cerevisiae deletion strains, locus YGL086W, strain mad1, active compounds read low 0.989 | S. cerevisiae deletion strains, locus YGL248W, strain PDE1, active compounds read low 0.968 | [6] 0.987 | S. cerevisiae deletion strains, locus YGR135W, strain pre9, active compounds read low 1.01 | S. cerevisiae deletion strains, locus YGR229C, strain SMI1, active compounds read low 0.996 | S. cerevisiae deletion strains, locus YGR252W, strain gcn5, active compounds read low 1.06 | [7] 1.01 | S. cerevisiae deletion strains, locus YHR079C, strain IRE1 (second series), active compounds read low 0.995 | S. cerevisiae deletion strains, locus YHR094C, strain hxt1, active compounds read low 1.01 | S. cerevisiae deletion strains, locus YHR129C, strain ARP1, active compounds read low 0.969 | S. cerevisiae deletion strains, locus YHR200W, strain rpn10, active compounds read low 0.997 | S. cerevisiae deletion strains, locus YIL066C, strain RNR3, active compounds read low 0.984 | S. cerevisiae deletion strains, locus YIL073C, strain SPO22, active compounds read low 1.06 | S. cerevisiae deletion strains, locus YIL125W, strain kgd1, active compounds read low 1 | S. cerevisiae deletion strains, locus YIR030C, strain dcg1, active compounds read low 1.01 | S. cerevisiae deletion strains, locus YJL095W, strain BCK1, active compounds read low 1 | S. cerevisiae deletion strains, locus YJL134W, strain LCB3, active compounds read low 0.994 | S. cerevisiae deletion strains, locus YJL168C, strain set2, active compounds read low 0.997 | S. cerevisiae deletion strains, locus YJL187C, strain SWE1 (second series), active compounds read low 0.965 | [8] 0.999 | [9] 0.964 | S. cerevisiae deletion strains, locus YKL009W, strain mrt4, active compounds read low 0.948 | S. cerevisiae deletion strains, locus YKL068W, active compounds read low 0.995 | S. cerevisiae deletion strains, locus YKL085W, strain MDH1 (second series), active compounds read low 1.01 | S. cerevisiae deletion strains, locus YKL085W, strain MDH1, active compounds read low 1.01 | [10] 0.997 | S. cerevisiae deletion strains, locus YKR001C, strain vps1, active compounds read low 1.01 | [11] 0.997 | S. cerevisiae deletion strains, locus YLR058C, strain SHM2, active compounds read low 0.979 | S. cerevisiae deletion strains, locus YLR102C, strain apc9, active compounds read low 0.994 | [12] 0.99 | S. cerevisiae deletion strains, locus YLR268W, strain sec22, active compounds read low 1.01 | S. cerevisiae deletion strains, locus YLR330W, strain CHS5, active compounds read low 0.988 | S. cerevisiae deletion strains, locus YLR342W, strain FKS1 (second series), active compounds read low 0.98 | S. cerevisiae deletion strains, locus YLR371W, strain rom2, active compounds read low 0.999 | S. cerevisiae deletion strains, locus YLR418C, strain cdc73, active compounds read low 0.987 | S. cerevisiae deletion strains, locus YML016C, strain PPZ1, active compounds read low 0.989 | S. cerevisiae deletion strains, locus YML032C, strain rad52, active compounds read low 1.01 | S. cerevisiae deletion strains, locus YML124C, strain tub3, active compounds read low 1.01 | S. cerevisiae deletion strains, locus YMR078C, strain ctf18, active compounds read low 1.02 | S. cerevisiae deletion strains, locus YMR223W, strain ubp8, active compounds read low 1 | [13] 0.989 | [14] 1.02 | S. cerevisiae deletion strains, locus YNL067W, strain RPL9B, active compounds read low 0.974 | S. cerevisiae deletion strains, locus YNL128W, strain TEP1, active compounds read low 0.957 | [15] 0.971 | S. cerevisiae deletion strains, locus YNL233W, strain BNI4, active compounds read low 0.978 | S. cerevisiae deletion strains, locus YNL250W, strain rad50, active compounds read low 0.999 | S. cerevisiae deletion strains, locus YNL271C, strain bni1, active compounds read low 1.01 | S. cerevisiae deletion strains, locus YNL298W, strain CLA4, active compounds read low 1.01 | S. cerevisiae deletion strains, locus YNL307C, strain MCK1, active compounds read low 1.02 | [16] 0.987 | S. cerevisiae deletion strains, locus YNR052C, strain pop2, active compounds read low 1.01 | [17] 1.04 | S. cerevisiae deletion strains, locus YOL012C, strain htz1 1.23 | S. cerevisiae deletion strains, locus YOL147C, strain pex11, active compounds read low 1.01 | S. cerevisiae deletion strains, locus YOR061W, strain CKA2, active compounds read low 0.973 | S. cerevisiae deletion strains, locus YOR069W, strain VPS5, active compounds read low 0.998 | S. cerevisiae deletion strains, locus YOR136W, strain idh2, active compounds read low 1 | S. cerevisiae deletion strains, locus YOR144C, strain elg1, active compounds read low 1 | S. cerevisiae deletion strains, locus YOR184W, strain ser1, active compounds read low 1.01 | S. cerevisiae deletion strains, locus YOR316C, strain cot1, active compounds read low 0.992 | [18] 0.99 | [19] 0.998 | S. cerevisiae deletion strains, locus YPR119W, strain clb2, active compounds read low 1.01 | S. cerevisiae deletion strains, locus YPR141C, strain kar3, active compounds read low 0.993 | S. cerevisiae deletion strains, locus YPR163C, strain tif3, active compounds read low 1 | S. cerevisiae deletion strains, locus YPR167C, strain met16, active compounds read low 0.99 | S. cerevisiae deletion strains, strain wtn01, active compounds read low 1 | S. cerevisiae strains, strain wild type, active compounds read low 0.994
